# Experimental data from PubChem BioAssay AID1159580 (chemical genetic matrix, 2015).
# Values joined by “and” are separate entries in the source; they are usually repeats but may differ in a detail not shown here. Equal entries are not always repeated. Hit rate of the full screen: of about 5,500 compounds, about 2,000 (36%) were called active. Not shown: some 18% with an inconclusive outcome. No stated cut-off is given here; in the data, active means normalized growth mostly below about 0.91 (no sharp cut-off); inconclusive means no clear call, values can overlap the other calls; inactive means mostly above about 0.92. This is one part of the list.
# Test: chemical genetic growth profiling, strain panel (AID 1159580);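 further: tested at 20 µM; growth read once vehicle control cultures reached saturation at 30 °C; 1 = growth at the plate median or of vehicle wells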
# Conditions: S. cerevisiae deletion strains, growth OD
compound,measurement,setting,value
CCC(=O)OCC(=O)[C@@]1(OC(=O)CC)[C@@H](C)CC2C3CCC4=CC(=O)C=C[C@]4(C)C3(F)[C@@H](O)C[C@@]21C (stereo partly drawn),normalized growth,"locus YAL013W, strain DEP1, stronger effect = lower value",0.876 (active)
same,normalized growth,"locus YAL021C, strain ccr4, stronger effect = lower value",0.958 (inactive)
same,normalized growth,"locus YAL026C, strain drs2, stronger effect = lower value",1 (inactive)
same,normalized growth,"locus YAL030W, strain snc1, stronger effect = lower value",1 (inactive)
same,normalized growth,"locus YBL061C, strain skt5, stronger effect = lower value",1.01 (inactive)
same,normalized growth,"locus YBR009C, strain hhf1, stronger effect = lower value",0.999 (inactive)
same,normalized growth,"locus YBR021W, strain FUR4, stronger effect = lower value",0.779 (active)
same,normalized growth,"locus YBR023C, strain chs3, stronger effect = lower value",1.01 (inactive)
same,normalized growth,"locus YBR171W, strain sec66, stronger effect = lower value",1 (inactive)
same,normalized growth,"locus YBR229C, strain ROT2, stronger effect = lower value",0.925 (inactive)
same,normalized growth,"locus YBR231C, strain swc5, stronger effect = lower value",1.01 (inactive)
same,normalized growth,"locus YBR279W, strain paf1, stronger effect = lower value",1.01 (inactive)
same,normalized growth,"locus YCL011C, strain gbp2, stronger effect = lower value",0.988 (inactive)
same,normalized growth,"locus YCL016C, strain dcc1, stronger effect = lower value",1.01 (inactive)
same,normalized growth,"locus YCL029C, strain bik1, stronger effect = lower value",0.952 (inactive)
same,normalized growth,"locus YCL061C, strain MRC1, stronger effect = lower value",1.01 (inactive)
same,normalized growth,"locus YCL069W, strain vba3, stronger effect = lower value",0.996 (inactive)
same,normalized growth,"locus YCR088W, strain abp1, stronger effect = lower value",0.997 (inactive)
same,normalized growth,"locus YDL005C, strain med2, stronger effect = lower value",0.994 (inactive)
same,normalized growth,"locus YDL035C, strain GPR1, stronger effect = lower value",0.846 (active)
same,normalized growth,"locus YDL040C, strain nat1, stronger effect = lower value",1 (inactive)
same,normalized growth,"locus YDL074C, strain BRE1, stronger effect = lower value",0.793 (inactive)
same,normalized growth,"locus YDL101C, strain DUN1, stronger effect = lower value",0.95 (inactive)
same,normalized growth,"locus YDL134C, strain PPH21, stronger effect = lower value",0.844 (active)
same,normalized growth,"locus YDL185W, strain tfp1, stronger effect = lower value",0.927 (inactive)
same,normalized growth,"locus YDL192W, strain arf1, stronger effect = lower value",0.927 (inactive)
same,normalized growth,"locus YDR001C, strain nth1, stronger effect = lower value",0.991 (inactive)
same,normalized growth,"locus YDR069C, strain doa4, stronger effect = lower value",0.993 (inactive)
same,normalized growth,"locus YDR101C, strain arx1, stronger effect = lower value",0.948 (inactive)
same,normalized growth,"locus YDR137W, strain rgp1, stronger effect = lower value",1.01 (inactive)
same,normalized growth,"locus YDR150W, strain NUM1, stronger effect = lower value",0.974 (inactive)
same,normalized growth,"locus YDR159W, strain sac3, stronger effect = lower value",1.01 (inactive)
same,normalized growth,"locus YDR162C, strain NBP2, stronger effect = lower value",0.708 (active)
same,normalized growth,"locus YDR195W, strain ref2",1 (inactive)
same,normalized growth,"locus YDR297W, strain sur2, stronger effect = lower value",0.996 (inactive)
same,normalized growth,"locus YDR318W, strain mcm21, stronger effect = lower value",0.945 (inactive)
same,normalized growth,"locus YDR334W, strain swr1, stronger effect = lower value",1.01 (inactive)
same,normalized growth,"locus YDR335W, strain msn5, stronger effect = lower value",0.998 (inactive)
same,normalized growth,"locus YDR388W, stronger effect = lower value",0.947 (inactive)
same,normalized growth,"locus YDR392W, strain spt3, stronger effect = lower value",0.988 (inactive)
same,normalized growth,"locus YDR502C, strain sam2, stronger effect = lower value",0.926 (inactive)
same,normalized growth,"locus YEL003W, strain gim4, stronger effect = lower value",0.996 (inactive)
same,normalized growth,"locus YEL037C, strain rad23, stronger effect = lower value",0.987 (inactive)
same,normalized growth,"locus YEL061C, strain CIN8 (second series), stronger effect = lower value",0.989 (inactive)
same,normalized growth,"locus YEL061C, strain CIN8, stronger effect = lower value",0.935 (inactive)
same,normalized growth,"locus YER015W, strain faa2, stronger effect = lower value",0.995 (inactive)
same,normalized growth,"locus YER016W, strain bim1, stronger effect = lower value",1.01 (inactive)
same,normalized growth,"locus YER110C, stronger effect = lower value",0.952 (inactive)
same,normalized growth,"locus YER111C, strain swi4, stronger effect = lower value",0.999 (inactive)
same,normalized growth,"locus YER155C, strain BEM2 (second series), stronger effect = lower value",1.01 (inactive)
same,normalized growth,"locus YER155C, strain BEM2, stronger effect = lower value",0.963 (inactive)
same,normalized growth,"locus YER167W, strain BCK2, stronger effect = lower value",0.881 (active)
same,normalized growth,"locus YFR010W, strain ubp6, stronger effect = lower value",0.993 (inactive)
same,normalized growth,"locus YGL078C, strain dbp3, stronger effect = lower value",0.975 (inactive)
same,normalized growth,"locus YGL086W, strain mad1, stronger effect = lower value",0.954 (inactive)
same,normalized growth,"locus YGL167C, strain pmr1, stronger effect = lower value",1 (inactive)
same,normalized growth,"locus YGL173C, strain kem1, stronger effect = lower value",1 (inactive)
same,normalized growth,"locus YGL227W, strain vid30, stronger effect = lower value",0.995 (inactive)
same,normalized growth,"locus YGL240W, strain doc1, stronger effect = lower value",1 (inactive)
same,normalized growth,"locus YGL248W, strain PDE1, stronger effect = lower value",0.943 (inactive)
same,normalized growth,"locus YGL253W, strain hxk2, stronger effect = lower value",1.03 (inactive)
same,normalized growth,"locus YGR135W, strain pre9, stronger effect = lower value",0.863 (active)
same,normalized growth,"locus YGR252W, strain gcn5, stronger effect = lower value",0.71 (active)
same,normalized growth,"locus YHR013C, strain ard1, stronger effect = lower value",1.01 (inactive)
same,normalized growth,"locus YHR027C, strain rpn1, stronger effect = lower value",1 (inactive)
same,normalized growth,"locus YHR030C, strain SLT2, stronger effect = lower value",0.896 (active) and 0.998 (inactive)
same,normalized growth,"locus YHR079C, strain IRE1 (second series), stronger effect = lower value",0.974 (inactive)
same,normalized growth,"locus YHR079C, strain IRE1, stronger effect = lower value",1.02 (inactive)
same,normalized growth,"locus YHR094C, strain hxt1, stronger effect = lower value",0.965 (inactive)
same,normalized growth,"locus YHR129C, strain ARP1, stronger effect = lower value",0.943 (inactive)
same,normalized growth,"locus YHR142W, strain chs7, stronger effect = lower value",0.988 (inactive)
same,normalized growth,"locus YHR200W, strain rpn10, stronger effect = lower value",0.929 (inactive)
same,normalized growth,"locus YIL066C, strain RNR3, stronger effect = lower value",0.806 (active)
same,normalized growth,"locus YIL073C, strain SPO22, stronger effect = lower value",0.825 (inactive)
same,normalized growth,"locus YIL125W, strain kgd1, stronger effect = lower value",0.971 (inactive)
same,normalized growth,"locus YIR030C, strain dcg1, stronger effect = lower value",0.959 (inactive)
same,normalized growth,"locus YJL092W, strain hpr5, stronger effect = lower value",0.996 (inactive)
same,normalized growth,"locus YJL095W, strain BCK1 (second series), stronger effect = lower value",1 (inactive)
same,normalized growth,"locus YJL095W, strain BCK1, stronger effect = lower value",0.761 (active) and 1.01 (inactive)
same,normalized growth,"locus YJL115W, strain asf1, stronger effect = lower value",0.999 (inactive)
same,normalized growth,"locus YJL129C, strain trk1, stronger effect = lower value",0.951 (inactive)
same,normalized growth,"locus YJL134W, strain LCB3, stronger effect = lower value",0.961 (inactive)
same,normalized growth,"locus YJL154C, strain vps35, stronger effect = lower value",0.981 (inactive)
same,normalized growth,"locus YJL164C, strain tpk1, stronger effect = lower value",1 (inactive)
same,normalized growth,"locus YJL166W, strain qcr8, stronger effect = lower value",0.997 (inactive)
same,normalized growth,"locus YJL168C, strain set2, stronger effect = lower value",0.956 (inactive)
same,normalized growth,"locus YJL187C, strain SWE1 (second series), stronger effect = lower value",0.942 (inactive)
same,normalized growth,"locus YJL187C, strain SWE1, stronger effect = lower value",0.996 (inactive)
